# Compound activity from PubChem BioAssay.
# HEK293 tox = qHTS of GLP-1 Receptor Inverse Agonists: Cytotox Screen; HEK293 cAMP-luciferase reporter cells, luminescence, 24 h; AID 624418, 2012; 410,000 tested, 0.13% active; Potency, µM (series often up to 38.3 µM), hits mostly inhibitors;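 note: loss of luciferase light is scored as toxicity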
#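 To flag toxic compounds, the library was rerun on cells for 24 hr at 37 deg C and 5% CO2. Viability-linked luminescence was captured 12 min after adding luciferase detection reagent.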
# hERG WT inh = qHTS for Inhibitors of KCHN2 3.1: Wildtype qHTS | Voltage-gated inwardly rectifying potassium channel KCNH2 (Homo sapiens), Q12809 | U2OS, BacMam KCNH2, thallium flux FluxOr; hits give low values | activity change, % at 1.84 µM | 340,000 tested, 0.37% active;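 active = maximum activity change below -70%; inconclusive = maximum activity change between -70% and -50%; inactive = maximum activity change above -50%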
#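 U2OS cells were transduced with wild-type KCNH2 virus (2.03 x 10^8 / mL) for 4 h at room temperature, then cultured overnight at 37 C. Thallium flux was read with FluxOr dye. Rate constants were normalized to DMSO controls.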
# KCNH2 3.1 block = qHTS for Inhibitors of KCHN2 3.1: Mutant qHTS; Potassium voltage-gated channel subfamily H member 2, brain isoform KCNH2 3.1 (human); U2OS KCNH2 3.1, thallium flux FluxOr; hits give low values; activity change, % (tested at about 1.8 µM); 340,000 tested, 0.95% active;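 active = maximum activity change below -70%; inconclusive = maximum activity change from -70% to -50%; inactive = maximum activity change above -50%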;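 note: thallium influx rate constant from kinetic fluorescence after stimulation buffer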
#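 Kinetic fluorescence (2 min after stimulation buffer) measures Tl+ influx through KCNH2 3.1 expressed by viral transduction in U2OS cells; the rate constant is normalized against DMSO controls serving as positive and negative references.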
# GLS inhibitor = qHTS for Inhibitors of Glutaminase (GLS) | Glutaminase kidney isoform, mitochondrial (Homo sapiens), O94925 | GLS enzymatic activity, qHTS titration | Potency, µM (highest dose often 45.5 µM), most hits filed as inhibitors | 410,000 tested, 0.21% active | AID 624170, 2012
#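 Enzyme dispensed in phosphate buffer (45 mM, pH 8.2, 0.02% Tween-20), compounds pinned in, then 1 mM L-glutamine solution and the glutamate oxidase–HRP–Amplex Red mix added; fluorescence read immediately and again after 30 min at room temperature.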
# GLP1R ag = qHTS of GLP-1 Receptor Agonists | AID 624172, 2012 | Potency, µM (highest dose often 45.6 µM), actives largely listed as activators | 380,000 tested, 0.007% active | HEK293 GLP-1R CRE-luciferase, luminescence, 4-6 h; cells express a hypersensitive GLP-1R form
# Target sequence (P43220 whole entry, looked up): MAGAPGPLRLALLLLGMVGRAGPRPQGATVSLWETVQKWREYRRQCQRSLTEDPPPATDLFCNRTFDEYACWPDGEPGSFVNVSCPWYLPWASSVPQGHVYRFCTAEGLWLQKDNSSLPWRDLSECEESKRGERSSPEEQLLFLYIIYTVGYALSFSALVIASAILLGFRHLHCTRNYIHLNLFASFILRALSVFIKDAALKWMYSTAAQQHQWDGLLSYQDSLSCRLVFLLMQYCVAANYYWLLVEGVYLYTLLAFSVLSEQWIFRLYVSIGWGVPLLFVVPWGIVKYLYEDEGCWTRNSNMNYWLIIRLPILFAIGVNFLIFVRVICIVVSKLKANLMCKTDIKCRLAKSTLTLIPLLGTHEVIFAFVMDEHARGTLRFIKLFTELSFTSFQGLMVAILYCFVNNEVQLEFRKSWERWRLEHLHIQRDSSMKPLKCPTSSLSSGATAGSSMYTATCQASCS
# GLP1R inv ag = qHTS of GLP-1 Receptor Inverse Agonists (Inhibition Mode); Glucagon-like peptide 1 receptor (Homo sapiens), P43220; HEK293 GLP-1R CRE-luciferase, luminescence, 24 h; GLP-1R form is constitutively active; Potency, µM (top dose mostly 38.3 µM), hits mostly inhibitors; 410,000 tested, 1.6% active; AID 624417, 2012; note: nearly all actives have a fitted effect of over 55% in size
#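 qHTS in 1536-well format: reporter HEK293 cells expressing constitutive GLP-1R activity in DMEM + 10% Nu serum, 24 hr with compounds at 37 deg C, luminescence read after 12 min with detection reagent.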
# Hits are given with their value; . = inactive; ? = inconclusive; / = no result given. This is a sample that favours compounds with a hit; in the whole collection about 2.8% have one here. Unless noted, calls come from the whole dose curve; as a rule, active = well fitted curve in the direction sought with a large enough effect; inconclusive = small, poorly fitted or top-dose-only effect, or another doubt; inactive = no such curve, though single readings can be large; an effect the other way counts as inactive or inconclusive.
SMILES,HEK293 tox,hERG WT inh,KCNH2 3.1 block,GLS inhibitor,GLP1R ag,GLP1R inv ag
NS(=O)(=O)c1ccc(CCNc2ccn3nc(-c4cccc(C(F)(F)F)c4)cc3n2)cc1,.,/,/,.,.,?
CCCCCSc1cc(OC)c(CCN(C)C)cc1OC,.,.,-70,.,.,?
Cc1ccccc1C(=O)Nc1ccc(C(=O)OCc2cc(=O)n3nc(C4CC4)sc3n2)cc1,.,/,/,.,/,?
CCC1C(c2ccccc2)NC(c2ccccc2)CC1(O)c1ccc(F)cc1 (centres undefined),?,.,.,.,.,11µM
CC(C)CCNC(=O)c1c(N)n(CC2CCCO2)c2nc3ccccc3nc12 (centres undefined),.,.,.,.,.,?
CCn1cc(C(=O)NCc2ccc3c(c2)OCO3)c(=O)c2cc(F)c(N3CCN(C(=O)c4ccco4)CC3)cc21,?,.,.,.,.,.
CCCCOc1ccccc1C1CC(=O)Nc2cc(C)c(C)cc21 (centres undefined),?,/,/,.,/,13µM
C=CCNC(=S)N1Cc2ccccc2-n2nncc2C1,.,-119.9,.,.,.,.
OCCN1C2CCC1CC(O)(c1ccc(F)cc1)C2 (centres undefined),.,.,.,.,.,.
O=C(Nc1ccccc1Cl)c1ccccc1Oc1ccc(C(F)(F)F)cc1[N+](=O)[O-],?,.,.,.,.,7.1µM
CNC(C)CC1CCCCC1 (centres undefined),/,/,/,.,.,/
CN1CC(C(=O)c2ccc(Cl)cc2)C(c2ccc(N(C)C)cc2)C1 (centres undefined),.,/,.,.,.,?
C#CCN(C[C@@H]1[C@@H](OC(=O)Nc2c(C)noc2C)[C@@H](OC(=O)Nc2c(C)noc2C)Cn2c(=O)n(CCCCCC)c(=O)n21)S(=O)(=O)c1ccc(C)cc1,.,.,.,.,.,?
O=C(C1CCC(CNc2nc(=S)[nH]c3ccccc23)CC1)N1CCN(c2ccc(F)cc2)CC1 (centres undefined),?,.,.,.,.,?
CN1CC(C(=O)c2ccc(Cl)cc2)C(c2ccc(Cl)cc2Cl)C1 (centres undefined),.,.,?,.,.,8.91µM
